Hits are enriched below; roughly 2% of the tested compounds scored in any of these assays.
GalR3 antag: blocks the human galanin receptor 3; HEK293 GalR3-CNG cAMP membrane potential fluorescence; galR3 body fused to GalR1 C-terminus; inhibition, % at 3 µM; 360,000 tested, 0.44% active; AID 651719;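 active = inhibition above the screen-wide average plus 3 SD, cut at about 13% in these data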;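 also: forskolin and galanin both at EC90 stimulate the cells; cAMP rise reported by CNG channel membrane potential dye signal; 0% = forskolin plus galanin with DMSO and 100% = forskolin alone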
Target sequence (O60755 1-299 limits assumed): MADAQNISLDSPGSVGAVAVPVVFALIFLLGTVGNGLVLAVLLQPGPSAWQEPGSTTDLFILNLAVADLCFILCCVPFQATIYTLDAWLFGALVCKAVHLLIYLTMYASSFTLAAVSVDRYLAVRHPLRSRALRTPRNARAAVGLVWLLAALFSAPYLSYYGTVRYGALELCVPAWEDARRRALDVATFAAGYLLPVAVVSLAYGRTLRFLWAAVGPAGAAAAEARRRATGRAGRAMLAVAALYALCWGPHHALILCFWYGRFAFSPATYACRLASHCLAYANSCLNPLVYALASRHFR
697 NFkB inh: lowers PMA/ionomycin-induced NF-kB signal in 697 B cells. 697 B-cell NF-kB luciferase reporter, 16 h. inhibition, % at 4 µM. 330,000 tested, 0.33% active. AID 435022; in the data active = inhibition above about 35%
Gli-Sufu block: blocks Gli-Sufu signaling in a luciferase reporter. 340,000 tested, 0.74% active. inhibition, % at 5 µM. Sufu-KO-LIGHT fibroblasts, Gli luciferase reporter luminescence;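 active = inhibition above about 55%, limit read from the data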;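 also: 0% = DMSO-treated cells and 100% = wells with medium but no cells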
Jurkat NFkB inh: lowers PMA/ionomycin-induced NF-kB signal in Jurkat cells; PMA/ionomycin-induced NF-kB luciferase reporter, luminescence; inhibition, % at 4 µM; 330,000 tested, 0.53% active; AID 435003; in the data active = inhibition above about 50%
NR2F2 inh: inhibitors of human COUP-TFII (NR2F2); HEK293T NGFI-A luciferase reporter, luminescence; 370,000 tested, 0.7% active; P24468; inhibition, % at 8.6 µM;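 active = inhibition above a per-plate cutoff, mean inhibition of test wells between control levels plus 3 SD, cut at about 38% in these data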;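 also: cells cotransfected with COUP-TFII expression vector driving the NGFI-A reporter; 0% = median of COUP-TF2 test wells and 100% = reporter-only cells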
Jurkat NFkB conf: inhibitors of the PMA/ionomycin-induced NF-kB reporter in Jurkat cells, retest. shares compounds with Jurkat NFkB inh. Jurkat NF-kB luciferase, 16 h. inhibition, % at 4 µM. 2,700 tested, 27% active. AID 435020;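 active = inhibition reaching about 45% at 4 µM in either replicate, limit read from the data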;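 also: plate controls were PMA/ionomycin stimulated DMSO wells for no effect and unstimulated DMSO wells for full effect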
Starred values were filed as active, the others as inactive; x = no result shown.

SMILES | GalR3 antag | 697 NFkB inh | Gli-Sufu block | Jurkat NFkB inh | NR2F2 inh | Jurkat NFkB conf
CCOC(=O)c1c(C)[nH]c(N=Nc2cccc(C)c2)c1C | -5 | -179 | -104 | -111 | -58 | x
COc1ccc(NC(=O)CSc2ccc(-c3sc(C)nc3C)nn2)cc1 | -3 | -8 | -6 | 9 | -12 | x
O=C(N/N=C/c1ccc(O)c(O)c1)c1cccc(S(=O)(=O)N2CCCCC2)c1 | -3 | -28 | -2 | -5 | -1 | x
O=[N+]([O-])c1cc(-c2cnc3ccccc3n2)ccc1Oc1ccc(Cl)cc1 | 0 | -5 | 5 | -9 | 2 | x
O=C(CSc1nnc(-c2ccc(Br)cc2)o1)Nc1cccc(C(=O)O)c1 | 2 | 8 | -53 | 75* | -14 | 18
CN1C2=N[C@@H](c3cccc(C(F)(F)F)c3)CC(=O)N2/C(=C\c2ccccc2)[C@H]1c1ccccc1 | x | x | x | x | 2 | x
Nc1[nH]c2cc(Cl)ccc2c1C(=O)NCCc1ccc(Cl)cc1 | x | x | x | x | -5 | x
CSc1nnc(-c2sc3cc(C(F)(F)F)cnc3c2-c2ccccc2)n1C | -9 | -13 | 5 | 56* | -3 | 17
COc1ccccc1C1c2ccc3ccccc3c2Oc2ncn(CCN(C)C)c(=N)c21 (stereo not given) | -13 | 7 | 8 | 78* | 4 | 13
CCCCNC(=O)C[C@H]1C[C@@]2(C(=O)OC)C(=C[C@H](C(C)(C)C)O[C@@H]2C)N(Cc2ccco2)C1=O | x | x | x | x | 8 | x
O=C(Nc1ccc(Br)cn1)c1cccc2c1-c1ccccc1C2=O | -1 | 6 | -2 | 61* | 2 | 18
CN(CCO)c1ccc2c(c1)Oc1ccccc1CN(Cc1cn(Cc3ccc(F)cc3)nn1)S2(=O)=O | x | x | x | x | -21 | x
CCOC(=O)N1CCN(C(=O)C[C@H]2C(=O)N(Cc3ccc(OC)cc3)C3=CCCC[C@@]32C(=O)OCC)CC1 | x | x | x | x | 15 | x
CCC/C(O)=C1\C(=O)CC(C)(C)CC1=Nc1ccc(OC)cc1OC | -1 | -40 | 4 | 62* | 0 | 39
COc1ccc(/C=N/Nc2cc(C)nc3ccc(OC)cc23)c(OC)c1 | -8 | -8 | 33 | 77* | 6 | 44
Cc1ccnc(NC(=S)NC(=O)c2cccs2)c1 | -2 | -181 | -139 | -201 | -67 | -83
Cc1ccc(CN2CCCCC(NC(=O)c3ccc(C)cc3)C2=O)cc1 (stereo not given) | x | x | x | x | -3 | x
Cc1c(C(=O)N2CCN(c3ccc([N+](=O)[O-])cc3)CC2)oc2ccccc12 | -7 | 14 | 10 | 51* | 2 | 32
O=[N+]([O-])c1ccc(C2=NN(CCO)C(=Nc3ccc(OC(F)(F)F)cc3)SC2)cc1 | -7 | 0 | -11 | 75* | 6 | 11
O=C(Cc1ccccc1)NC1CCCCN(Cc2cccc(Cl)c2)C1=O (stereo not given) | x | x | x | x | -2 | x
COc1ccc(-c2nnc(SCc3ccccc3F)o2)cc1OC | 2 | -28 | 5 | -30 | -15 | x
Cc1ccc(-c2nnc(SCc3ccccc3F)o2)cc1 | -7 | -149 | -67 | -165 | -38 | -72
COc1cccc(C(=O)Nn2c(-c3cccs3)nc3ccccc3c2=O)c1OC | -7 | -4 | -3 | -2 | 6 | x
O=c1c2ccccc2nc(/C=C/c2ccc([N+](=O)[O-])cc2)n1CCCO | -12 | 15 | 15 | 6 | 1 | x
CCOC(=O)c1c(C)[nH]c(C(=O)OCC(=O)c2ccccc2)c1C | -2 | -220 | -132 | -193 | -41 | -151
SMILES | GalR3 antag | 697 NFkB inh | Gli-Sufu block | Jurkat NFkB inh | NR2F2 inh | Jurkat NFkB conf
C(=N\Nc1nc(-c2ccccn2)nc2ccccc12)/c1ccccc1 | x | -30 | x | 101* | x | 15
COc1ccccc1CNC(=O)C1CC(c2cccc([N+](=O)[O-])c2)=NO1 (stereo not given) | -7 | -6 | 1 | 55* | -14 | 13
O=S1(=O)CC2c3ccccc3CN2CN1CCc1ccccc1 (stereo not given) | x | x | x | x | -35 | x
COc1ccc(Cn2cnc3c(N)c(C)c(C)cc32)cc1 | -6 | -7 | 4 | -8 | 18 | x
CCOc1ccc(N(C)S(=O)(=O)c2ccc(-c3cc(C)no3)s2)cc1 | -5 | -61 | 34 | 58* | 6 | 52*
COc1ccc(C2c3ccc4ccccc4c3Oc3ncn(CCCN(C)C)c(=N)c32)cc1 (stereo not given) | -14 | 9 | 8 | 52* | -2 | 22
